# Source: PubChem (National Center for Advancing Translational Sciences (NCATS))
# HT1080 IDH1KD tx = kills HT-1080 cells with IDH1 knockdown; HT-1080 IDH1 knockdown viability, ATP luminescence, 48 h; Potency, µM (top dose mostly 46.1 µM), for the others: top-dose activity, negative = toxicity, most hits filed as cytotoxic; 360,000 tested, 2% active;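 note: potency is the fitted concentration of half-maximal effect; 0% = DMSO wells and -100% = cell-free medium wells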
#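 % activity derives from luminescence (CellTiter-Glo), normalised to DMSO and no-cell wells. HT-1080-IDH1KD cells, 750/well, had 48 h compound exposure at 37 °C.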
# DT40 TDP1 CPT = growth inhibition of DT40 Tdp1-/-;hTDP1 cells with camptothecin (screen for TDP1 inhibitors). chicken DT40 Tdp1-/-;hTDP1 cells + 20 nM CPT, ATP luminescence, 48 h. Potency, µM (titrated, usually from 46.2 µM), without a hit: at the highest dose activity change, negative = growth inhibition, usual class: inhibitors. 420,000 tested, 12% active; note: potency is the fitted concentration of half-maximal effect; nearly all actives have a fitted effect of over 55% in size
#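 Chicken DT40 Tdp1-/- cells stably complemented with human TDP1 were seeded at 400 cells/well in medium containing 20 nM camptothecin, exposed to pin-transferred compounds, and grown at 37 °C for at least 48 hr. Viability was read as ATP luminescence.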
# TDP1 cell noCPT = qHTS for Inhibitors of human tyrosyl-DNA phosphodiesterase 1 (TDP1): qHTS in cells in absence of CPT | DT40 Tdp1-/- hTDP1 cells, no CPT, ATP luminescence, 48 h | Potency, µM (doses to about 46.2 µM), for the others: at the highest dose activity change, negative = growth inhibition, actives largely listed as inhibitors | 420,000 tested, 15% active; note: potency is the fitted concentration of half-maximal effect; nearly all actives have a fitted effect of over 55% in size
#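 Growth kinetics read by CellTiter-Glo luminescence after ≥48 hr at 37 °C. Cells: DT40 Tdp1-/- stably carrying human TDP1, 400 per well, compound exposure in the absence of CPT (DMSO vehicle).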
# IL1B secr inh = blocks inflammasome-driven IL-1 beta release; activity change, % at 57.5 µM; 360,000 tested, 4.7% active; AID 743279; THP-1 LPS/ATP IL-1B secretion, AlphaLISA, 16 h; stronger effect = lower value; in the data active = activity change below about -50%; inconclusive = mostly about -30% to -49%
#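 THP-1 cells pretreated 1 hr with compounds (up to 57.5 uM final), then stimulated with LPS (250 ng/mL final) plus ATP (1.25 mM final); secreted IL-1B measured by AlphaLISA after 16 hr, decreased signal indicating inhibition.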
# HT1080-NT tox = kills 2HG-producing HT-1080-NT fibrosarcoma cells | HT-1080-NT fibrosarcoma viability, CellTiter-Glo ATP luminescence, 48 h | Potency, µM (doses to about 46.1 µM), for inactives: at the highest dose activity, negative = less viability, usual class: cytotoxic | 360,000 tested, 1.6% active | AID 686970;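 note: NT is the 2HG producing partner of a matched IDH1 knockdown line; potency is the fitted concentration of half-maximal effect; 0% = DMSO-treated cells and -100% = media-only wells without cells; nearly all actives have a fitted effect of over 55% in size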
#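 Viability by CellTiter-Glo luminescence after 48 h compound exposure at 37C of HT-1080-NT cells (750/well, RPMI, 5% FBS). % activity scaled between DMSO wells and medium-only wells, then curve-fitted and categorized by curve class.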
# * = called active by the depositor; ? = inconclusive; nt = no result shown; [ ] = another dose, or the depositor's remark. A selection: hits, their analogues and other compounds. The true share with any hit is near 19%. Unless noted, calls come from the whole dose curve; as a rule, active = well fitted curve in the direction sought with a large enough effect; inconclusive = small, poorly fitted or top-dose-only effect, or another doubt; inactive = no such curve, though single readings can be large; an effect the other way counts as inactive or inconclusive. Unless noted, % is set by controls: 0 for no effect and ±100 for the full control effect.
SMILES,HT1080 IDH1KD tx,DT40 TDP1 CPT,TDP1 cell noCPT,IL1B secr inh,HT1080-NT tox
CC1(C)COC(/C=C/c2cccc([N+](=O)[O-])c2)=N1,?,?,12µM*,-107*,?
COc1cc(-c2nnc(COC(=O)c3ccc(C)o3)o2)cc(OC)c1OC,3%,?,?,2,11%
Cc1c(Cl)cccc1NC(=O)Nc1ccc(C(N)=O)cc1,8%,6%,-24%,2,9%
O=C(c1cc2nc(-c3ccco3)cc(C(F)(F)F)n2n1)N1CCc2ccccc2C1,-8%,?,23µM*,6,-4%
N#Cc1cc2c(nc1SCc1cccnc1)CCCCC2,0%[9.24 µM],-24%,-23%,-66*,-17%
COC(=O)c1ccc(NC(=O)CC2C(=O)N(c3ccc(Cl)cc3)C(=O)N2Cc2cccs2)cc1 (configuration not stated),nt,23µM*,?,nt,nt
COc1ccc(CCN2C(=O)CS/C2=N\NC(=O)c2ccc(C(C)(C)C)cc2)cc1OC,-4%,?,15µM*,18,0%
Cc1nn(C(C)C(=O)NCCc2ccco2)c(=O)c2nn(-c3ccccc3)c(C)c12 (configuration not stated),20%,?,?,5,2%
Cc1ccccc1C(=O)Nc1cccc(OCc2cc(=O)n3c(C)csc3n2)c1,nt,-2%,-13%,nt,nt
Cc1ccccc1-n1nc(C(=O)c2cccs2)cc(-c2nc3ccccc3[nH]2)c1=N,-16%,12µM*,7.3µM*,14,-7%
O=C1CC/C=C\C[C@@H](CC(=O)N(CCO)Cc2ccccc2)C(=O)N[C@H](Cc2c[nH]c3ccccc23)CO1,10%,16µM*,?,2,?
C=CCSc1nc2sc3c(c2c(=O)n1-c1ccccc1)CCN(C)C3,-2%,?,-17%,0,-13%
CCCN1CNc2c(c(=O)[nH]c(=S)n2CCc2cc(OC)cc(OC)c2)C1,13%,?,?,nt,1%
COc1cc(OC)cc(-c2nnc(NC(=O)c3ccc4c(c3)OCCO4)o2)c1,-3%,10µM*,8.2µM*,-3,7%
Cc1sc2ncnc(Nc3ccc(N4CCOCC4)cc3)c2c1-c1ccccc1,-3%,16µM*,?,-6,2%
CN(C)c1ccc(Cc2cc3c(O)ccc(O)c3cc(Cc3ccc(N(C)C)cc3)c2=O)cc1,?,3.7µM*,4.1µM*,-113*,-1%
O=c1nc2ccccc2c2n1CC(CN1CCN(c3ccccc3F)CC1)N2 (configuration not stated),1%,?,13µM*,11,1%
Cc1ccc(CNC(=O)C(=O)NCC(c2ccco2)S(=O)(=O)c2ccc(C)cc2)cc1 (configuration not stated),nt,-7%,-8%,nt,nt
COc1ccc(-c2n[nH]c(C)c2-c2ccc(Cl)cc2)c(O)c1,21µM*,-29%,?,-18,21µM*
COC(=O)c1c(SCC(=O)Nc2cc(F)ccc2F)[nH]c2ccc(C)cc2c1=O,nt,8.2µM*,8.2µM*,nt,nt
CCc1nn2c(=O)cc(COC(=O)c3ccccc3NC(=O)COc3ccccc3C)nc2s1,nt,4.1µM*,5.2µM*,nt,nt
CCS(=O)(=O)Nc1ccc(C2=NN(C(=O)c3ccccc3)C(c3cccs3)C2)cc1 (configuration not stated),?,23µM*,21µM*,?,?
O=C(N/C(=C\c1cccc([N+](=O)[O-])c1)C(=O)N(CCO)CCO)c1ccco1,-10%,-3%,1%,-51*,7%
C=Cc1ccc(Cn2c(C)c(C(=O)NCc3ccccc3C(F)(F)F)sc2=O)cc1,-19%,?,?,?,-9%
Cc1noc(C)c1CSCC(=O)N1CCN(c2ccc(F)cc2)CC1,-13%,?,18µM*,0,2%
SMILES,HT1080 IDH1KD tx,DT40 TDP1 CPT,TDP1 cell noCPT,IL1B secr inh,HT1080-NT tox
Cc1cc(NC(=O)CCC(=O)N(c2ccc(F)cc2)C(C(=O)NC2CCCC2)c2ccc(C)o2)no1 (configuration not stated),-14%,-12%,?,21,2%
CCOC(=O)c1nnn(-c2nonc2N)c1CS(=O)(=O)c1ccccc1,0%,0%,-5%,11,1%
Cc1cccc(NC(=O)c2sc3nc(-c4ccccc4)cn3c2C)c1C,nt,0.52µM*,?,nt,nt
Cc1ccc(C(=O)N2CCc3cc(CNC(=O)c4ccccc4F)ccc32)cc1,nt,?,21µM*,nt,nt
Cc1cc(Cl)ccc1OCC(=O)Nc1cccc(S(=O)(=O)NC2=NCCCCC2)c1,-12%,12µM*,18µM*,-71*,-4%
CC(C)C[C@]1(c2ccccc2)ON(c2ccccc2C(F)(F)F)C1=O,-15%,?,-14%,-11,-2%
COc1ccc(SC[C@H](Cc2ccccc2)N2CC[C@@H](NC(=O)OCc3ccccc3)CCC2=O)cc1,0%,?,16µM*,-16,0%
Nc1ncnc2c1ncn2C1OCC(O)C1O (configuration not stated),-4%,18µM*,13µM*,0,13%
O=C(Nc1cccc(Cl)c1)N1CCc2ccccc2C1,-7%,?,?,-19,0%
COc1cc(/C=C/C(=O)c2c(O)cc(C)oc2=O)cc(OC)c1O,?,?,?,-55*,?
O=c1c(C(c2ccc(Br)cc2)c2c(O)nc3n(c2=O)CCCS3)c(O)nc2n1CCCS2,9%,-101%,-10%,20,0%
Cc1nn(-c2ccc(F)cc2)c(Cl)c1C(=O)NCC1CCCO1 (configuration not stated),-5%,5%,9%,-12,-2%
C[C@H]1CN([C@@H](C)CO)C(=O)CCCn2nncc2CO[C@H]1CN(C)S(=O)(=O)c1ccc(Oc2ccccc2)nc1,-2%,10µM*,8.2µM*,27,2%
Cc1cc(C)cc(NC(=O)CCCn2c(=O)c3cccn3c3ccccc32)c1,nt,-11%,-13%,nt,nt
Nc1ccc(Cc2ccc([N+](=O)[O-])cc2)cc1,-10%,-25%,?,-50*,-8%
COc1ccc(C(C)NC(=O)c2ccccc2)cc1 (configuration not stated),0%,-7%,-9%,10,3%
N#CC(=C(O)CN1CCN(c2ccccc2F)CC1)c1nc(-c2ccccc2)cs1,-7%,3%,?,-25,-22%
CCN(Cc1ccccc1)C(=O)c1cccc(S(=O)(=O)N2CCN(c3ccccc3)CC2)c1,-1%,16µM*,21µM*,-6,-15%
O=C(NC1CCCCC1)N1CCN(C(c2ccccc2)c2ccccc2)CC1,-1%,10µM*,16µM*,-15,-7%
COc1ccc(NC(=S)Nc2ccc(C)c(Cl)c2)cc1OC,12%,-30%,-26%,-11,-10%
